Laboratory results as given in PubChem BioAssay (NCI).
Compounds without any hit were thinned out: in the full panel of roughly 79,000, 15% have a hit. Active and inactive are the calls of the source. Cut-off read from the data, not from the text of the source: active = growth inhibition above about 70%; inactive = the rest.

Assays:
[1] = NCI Yeast Anticancer Drug Screen. Data for the rad52 strain (AID 147);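 note: 0% = growth of vehicle-treated control cultures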; conditions: S. cerevisiae rad52 mutant growth inhibition, stronger effect = higher value
Method in brief: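 Yeast strain carrying a DNA damage repair alteration was exposed to test compounds. Growth inhibition was measured relative to vehicle-treated controls.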

[2] = NCI Yeast Anticancer Drug Screen. Data for the wt1 strain (AID 149);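 note: 0% = growth of vehicle-treated wt1 cultures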; conditions: S. cerevisiae wt1 strain (SPY 50644) growth inhibition, stronger effect = higher value
Method in brief: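 wt1 yeast, compound-treated; % growth inhibition vs vehicle control.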

[3] = NCI Yeast Anticancer Drug Screen. Data for the rad50EPP+ strain (AID 151);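 note: 0% = growth of vehicle-treated control cultures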; conditions: S. cerevisiae rad50 mutant strain, stronger effect = higher value
Method in brief: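 Yeast strain carrying rad50 alteration (rad50EPP+) exposed to compounds; growth inhibition measured relative to vehicle-treated controls.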

[4] = NCI Yeast Anticancer Drug Screen. Data for the rad50 strain (AID 155);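 note: 0% = growth of vehicle-only cultures of the same strain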; conditions: S. cerevisiae rad50 strain growth inhibition, stronger effect = higher value
Method in brief: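 Genetically altered yeast (DNA repair pathway); compound treatment; growth inhibition vs vehicle ctrl.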

[5] = NCI Yeast Anticancer Drug Screen. Data for the mec2-1 strain (AID 157); conditions: S. cerevisiae mec2-1 strain, stronger effect = higher value
Method in brief: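 mec2-1 yeast strain, carrying an alteration in DNA damage repair or cell cycle control, was exposed to compounds; growth inhibition was measured relative to vehicle-treated controls.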

[6] = NCI Yeast Anticancer Drug Screen. Data for the sgs1 mgt1 strain (AID 161);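 note: 0% = growth of cultures given vehicle only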; conditions: S. cerevisiae sgs1 mgt1 strain, stronger effect = higher value
Method in brief: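 Growth of a repair-deficient yeast mutant was monitored after compound treatment and expressed as inhibition relative to vehicle-treated cultures.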

[7] = NCI Yeast Anticancer Drug Screen. Data for the CLN2oe strain (AID 163);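 note: 0% = growth of vehicle-only control cultures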; conditions: S. cerevisiae CLN2oe strain, stronger effect = higher value
Method in brief: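 Yeast cells carrying a defined cell-cycle control alteration were exposed to test compounds. Growth inhibition was scored against vehicle-treated control cultures.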

[8] = NCI Yeast Anticancer Drug Screen. Data for the cln2 rad14 strain (AID 165);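 note: 0% = growth equal to vehicle treated cultures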; conditions: S. cerevisiae cln2 rad14 strain, stronger effect = higher value
Method in brief: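 Yeast carrying cln2 and rad14 alterations (cell cycle control and DNA damage repair) were exposed to compounds. Growth inhibition was measured against vehicle-treated controls.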

[9] = NCI Yeast Anticancer Drug Screen. Data for the bub3 strain (AID 167); conditions: S. cerevisiae bub3 mutant strain, stronger effect = higher value
Method in brief: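 Yeast carrying a defined mutation is treated with each compound, and growth is compared with that of vehicle-exposed cells to give inhibition.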

[10] = NCI Yeast Anticancer Drug Screen. Data for the wt2 strain (AID 169);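 note: 0% = growth of vehicle-treated yeast cultures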; conditions: S. cerevisiae wt2 strain growth inhibition, stronger effect = higher value
Method in brief: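 Yeast cells were exposed to test compounds, and growth inhibition was measured relative to vehicle-treated controls.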

[11] = NCI Yeast Anticancer Drug Screen. Data for the mlh1 strain (AID 171);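 note: 0% = growth of vehicle-treated control cultures of the same strain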; conditions: S. cerevisiae mlh1 strain growth inhibition, stronger effect = higher value
Method in brief: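 Yeast carrying a defined genetic alteration in DNA damage repair or cell cycle control were exposed to test compounds. Growth inhibition was measured relative to vehicle-treated controls.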

[12] = NCI Yeast Anticancer Drug Screen. Data for the sgs1 strain (AID 173);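 note: 0% = growth of vehicle-only control cultures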; conditions: S. cerevisiae sgs1 mutant, stronger effect = higher value
Method in brief: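 Yeast mutant strains carrying defined defects in DNA damage repair or cell cycle control were exposed to test compounds. Growth inhibition was scored against vehicle-treated controls.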

[13] = NCI Yeast Anticancer Drug Screen. Data for the mlh1 rad18 strain (AID 175); conditions: S. cerevisiae mlh1 rad18 strain growth inhibition, stronger effect = higher value
Method in brief: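 Growth inhibition of the yeast strain was measured after compound exposure and expressed relative to vehicle-treated controls. The strain carries defined defects in DNA damage repair.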

[14] = NCI Yeast Anticancer Drug Screen. Data for the rad18 strain (AID 177); conditions: S. cerevisiae rad18 mutant growth inhibition, stronger effect = higher value
Method in brief: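 Yeast carrying a defined DNA damage repair alteration were exposed to compounds. Growth inhibition was expressed relative to vehicle-treated controls.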

[15] = NCI Yeast Anticancer Drug Screen. Data for the mgt1 strain (AID 153); conditions: S. cerevisiae mgt1 mutant growth inhibition, stronger effect = higher value
Method in brief: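 Yeast mgt1 strain (DNA repair/cell-cycle alteration panel) exposed to compounds; growth inhibition measured relative to vehicle-treated controls.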

[16] = NCI Yeast Anticancer Drug Screen. Data for the rad14 strain (AID 159);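 note: 0% = growth of vehicle-treated control cultures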; conditions: S. cerevisiae rad14 strain growth inhibition, stronger effect = higher value
Method in brief: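 Test compounds were applied to a repair-deficient yeast strain. Its growth was then compared with that of cultures given vehicle alone, and inhibition was expressed relative to those controls.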

[17] = at 5.0 µM (retest, dose inferred, filed as 0.5)
[18] = at 50.0 µM (retest, dose inferred, filed as 5.0)

Measured: growth inhibition

Cc1c(Cl)ccc2c1S(=O)(=O)c1cccc(Cl)c1-2
active: [4]; [17] 100% | [4]; [18] 100% | [5]; [17] 100% | [5]; [18] 100% | [9]; at 50.0 µM 81.3% | [13]; [17] 100% | [13]; [18] 100%
inactive: [1]; at 1.2 µM 0% | [1]; at 3.7 µM 0% | [1]; at 11.0 µM -4% | [1]; at 33.0 µM -9% | [1]; at 100.0 µM -9% | [2]; at 1.2 µM -6% | [2]; at 3.7 µM -2% | [2]; at 11.0 µM -1% | [2]; at 33.0 µM -15% | [2]; at 100.0 µM -1% | [3]; at 1.2 µM -12% | [3]; at 3.7 µM 12% | [3]; at 11.0 µM 7% | [3]; at 33.0 µM -37% | [3]; at 100.0 µM -17% | [4]; at 1.2 µM -22% | [4]; at 3.7 µM -9% | [4]; at 11.0 µM -30% | [4]; at 33.0 µM -17% | [4]; at 50.0 µM 20.8% | [4]; at 100.0 µM -3% | [5]; at 1.2 µM -24% | [5]; at 3.7 µM -31% | [5]; at 11.0 µM -32% | [5]; at 33.0 µM -28% | [5]; at 50.0 µM 29.5% | [5]; at 100.0 µM -32% | [6]; [17] -13% | [6]; [18] 28% | [6]; at 50.0 µM 20.9% | [7]; at 1.2 µM -5% | [7]; at 3.7 µM 6% | [7]; at 11.0 µM 8% | [7]; at 33.0 µM -4% | [7]; at 100.0 µM -18% | [8]; [17] 31% | [8]; [18] 28% | [8]; at 50.0 µM 0.75% | [9]; at 1.2 µM -27% | [9]; at 3.7 µM -13% | [9]; [17] 18% | [9]; at 11.0 µM 1% | [9]; at 33.0 µM -10% | [9]; [18] 51% | [9]; at 100.0 µM -18% | [10]; at 1.2 µM -10% | [10]; at 3.7 µM -9% | [10]; at 11.0 µM -12% | [10]; at 33.0 µM -12% | [10]; at 100.0 µM -25% | [11]; at 1.2 µM -3% | [11]; at 3.7 µM 2% | [11]; at 11.0 µM -5% | [11]; at 33.0 µM -8% | [11]; at 100.0 µM -2% | [12]; at 1.2 µM -10% | [12]; at 3.7 µM -19% | [12]; at 11.0 µM -18% | [12]; at 33.0 µM -13% | [12]; at 100.0 µM -24% | [13]; at 50.0 µM 37.2% | [14]; at 1.2 µM -18% | [14]; at 3.7 µM 2% | [14]; at 11.0 µM 6% | [14]; at 33.0 µM -1% | [14]; at 100.0 µM 7%

O=C(NCCCCNCCCNC(=O)c1cc(-c2ccccc2)nc2ccccc12)c1cc(-c2ccccc2)nc2ccccc12
active: [1]; at 100.0 µM 92% | [2]; at 100.0 µM 91% | [15]; at 100.0 µM 94% | [4]; at 33.0 µM 81% | [4]; [18] 97% | [4]; at 50.0 µM 97% | [4]; at 100.0 µM 92% | [5]; at 50.0 µM 97.3% | [5]; at 100.0 µM 94% | [16]; at 33.0 µM 96% | [16]; at 100.0 µM 94% | [6]; at 50.0 µM 97.5% | [7]; at 100.0 µM 91% | [8]; at 50.0 µM 97.6% | [9]; at 50.0 µM 97.2% | [9]; at 100.0 µM 92% | [10]; at 100.0 µM 93% | [11]; at 100.0 µM 94% | [12]; at 100.0 µM 93% | [13]; [18] 92% | [14]; at 33.0 µM 89% | [14]; at 100.0 µM 91%
inactive: [1]; at 1.2 µM -1% | [1]; at 3.7 µM -1% | [1]; at 11.0 µM -3% | [1]; at 33.0 µM 40% | [2]; at 1.2 µM 6% | [2]; at 3.7 µM 2% | [2]; at 11.0 µM 2% | [2]; at 33.0 µM 5% | [15]; at 1.2 µM 2% | [15]; at 3.7 µM 2% | [15]; at 11.0 µM -1% | [15]; at 33.0 µM 59% | [4]; at 1.2 µM -5% | [4]; at 3.7 µM -5% | [4]; [17] -29% | [4]; at 11.0 µM -3% | [5]; at 1.2 µM -1% | [5]; at 3.7 µM -3% | [5]; [17] -15% | [5]; at 11.0 µM -4% | [5]; at 33.0 µM 56% | [5]; [18] 59% | [16]; at 1.2 µM 0% | [16]; at 3.7 µM -2% | [16]; at 11.0 µM 1% | [6]; [17] -16% | [6]; [18] 58% | [7]; at 1.2 µM 1% | [7]; at 3.7 µM -1% | [7]; at 11.0 µM -1% | [7]; at 33.0 µM 43% | [8]; [17] 40% | [8]; [18] 55% | [9]; at 1.2 µM -2% | [9]; at 3.7 µM -1% | [9]; [17] -8% | [9]; at 11.0 µM -2% | [9]; at 33.0 µM 50% | [9]; [18] 65% | [10]; at 1.2 µM 2% | [10]; at 3.7 µM -1% | [10]; at 11.0 µM -2% | [10]; at 33.0 µM 20% | [11]; at 1.2 µM 0% | [11]; at 3.7 µM -1% | [11]; at 11.0 µM 0% | [11]; at 33.0 µM 63% | [12]; at 1.2 µM 0% | [12]; at 3.7 µM 0% | [12]; at 11.0 µM 1% | [12]; at 33.0 µM 33% | [13]; [17] -13% | [13]; at 50.0 µM 39.5% | [14]; at 1.2 µM 0% | [14]; at 3.7 µM -1% | [14]; at 11.0 µM -1%
